Screens: PubChem BioAssay, SRMLSC
Only some compounds are listed: those with a hit (about 6.5% of all), similar ones and a draw of the others.
PMK inhibit – inhibitors of Streptococcus pneumoniae phosphomevalonate kinase; purified PMK, PK/LDH-coupled NADH absorbance 340 nm; hit rate 0.49% among 65,000; inhibition, % at 10 µM;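 active = top-ranked compounds by inhibition in the single 10 µM screen, taking a fixed number of the strongest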;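 also: 0% = full reaction with DMSO carrier and 100% = background rate without enzyme reaction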
Spn DPM-DC inh – S. pneumoniae DPM-DC inhibition; AID 556; purified DPM-DC, PK/LDH coupled NADH fluorescence; calls only at 10 µM; hit rate 0.49% among 65,000;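 active = the 320 compounds with the highest percent inhibition in the single-dose primary screen, excluding strongly autofluorescent ones, cut at about 32% in these data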;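 also: kinetic rate of NADH fluorescence loss reporting ADP formed by the decarboxylase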
NADH coupling – inhibition of NAD/NADH coupling enzymes, library profiling; coupled PK/LDH NADH assays, four targets; IC50, µM (top dose mostly 10 µM), without a hit: at the highest dose inhibition; hit rate 0.02% among 65,000; AID 774;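 active = single-dose screening hits from any of four coupled enzyme assays that gave an IC50 when retested across doses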;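 also: the DPM-DC format reads NADH fluorescence rather than 340 nm absorbance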
Abs 340nm – compounds absorbing at 340 nm; compound absorbance at 340 nm, fold over control; fold change at 10 µM; 65,000 tested, under 10 active;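 active = at 10 µM dose, initial 340 nm absorbance at least 2 fold that of control wells; inactive = change under 2 fold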;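 also: initial absorbance extrapolated from kinetic A340 decline of NADH oxidation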
Autofluor 339 – intrinsic fluorescence of library compounds, ex339/em460 – biochemical, MLSMR library, data from DPM-DC assay, artefact control, profiling panel; compound autofluorescence, ex339/em460 nm, NADH buffer; active compounds read high; 1 = no-compound wells, NADH background; fluorescence fold increase at 10 µM; AID 709; hit rate 5.5% among 65,000;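 active = at 10 µM, mean starting fluorescence two-fold or more over control wells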;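 also: signal is the first read of a kinetic run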
Spn MK inh – inhibitors of Streptococcus pneumoniae mevalonate kinase; purified MK, PK/LDH-coupled NADH absorbance 340 nm; hit rate 0.48% among 65,000; inhibition, % at 10 µM;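 active = ranked among the strongest by inhibition in the single 10 µM screen, a fixed top-ranked set picked for dose follow-up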
The depositor's hits bear a star.

N#Cc1c(N)nc2c(c1-c1ccncc1)CCCCCC2 was read as PMK inhibit 9.0, Spn DPM-DC inh inactive, NADH coupling 9.0%, Abs 340nm 1.09, Autofluor 339 2.15* and Spn MK inh 8.0.
Screening Cc1c(C(=O)OCC(C)(C)CN(C)C)oc2ccccc12 returned PMK inhibit 6.0, Spn DPM-DC inh active, NADH coupling 5.0%, Abs 340nm 1, Autofluor 339 0.9 and Spn MK inh 9.0.
CCOC(=O)c1c(NC(=O)CC)sc(C(C)=O)c1C was read as PMK inhibit 9.0, Spn DPM-DC inh inactive, NADH coupling 8.0%, Abs 340nm 1.07, Autofluor 339 1.11 and Spn MK inh 14.0.
`Cn1c2ccccc2c2ncn(CCCN3CCOCC3)c(=O)c21` gave PMK inhibit 8.0, Spn DPM-DC inh inactive, NADH coupling 6.0%, Abs 340nm 1.01, Autofluor 339 2.39* and Spn MK inh 1.0.
COc1ccccc1OCc1nc(C#N)c(N2CCC(C(N)=O)CC2)o1 was read as PMK inhibit 9.0, Spn DPM-DC inh inactive, NADH coupling 5.0%, Abs 340nm 1.01, Autofluor 339 1.13 and Spn MK inh 7.0.
`CCOC(=O)C1CCCN(Cc2ccc(O)c(OC)c2)C1` (stereo not given) gave PMK inhibit 0.0, Spn DPM-DC inh inactive, NADH coupling 10.0%, Abs 340nm 1.05, Autofluor 339 1.1 and Spn MK inh 30.0.
Screening Cc1cc2oc(=O)cc(CN3CCCCC3C)c2c(C)c1Cl (stereo not given) returned PMK inhibit 12.0, Spn DPM-DC inh inactive, NADH coupling 6.0%, Abs 340nm 1, Autofluor 339 1.09 and Spn MK inh 5.0.
Cc1cc(C)n2cc(CSc3nnnn3C)nc2n1 was read as PMK inhibit 11.0, NADH coupling 4.0%, Abs 340nm 1.03, Autofluor 339 2.6* and Spn MK inh 10.0.
Screening CC(C)Cn1c(N)c(C(=O)CSc2ccc3c(c2)OCCO3)c(=O)n(C)c1=O returned PMK inhibit 7.0, Spn DPM-DC inh inactive, NADH coupling 2.0%, Abs 340nm 1.03, Autofluor 339 1 and Spn MK inh 0.0.
For c1ccc(Cn2ncc3c2ncn2nc(-c4ccncc4)nc32)cc1 the results were PMK inhibit 4.0, Spn DPM-DC inh inactive, NADH coupling 4.0%, Abs 340nm 1.05, Autofluor 339 1.02 and Spn MK inh 5.0.
`Cc1ccc2nc(-c3ccc(NC(=O)CN4CCN(C(=O)c5ccco5)CC4)cc3)sc2c1` gave PMK inhibit 0.0, NADH coupling 3.0%, Abs 340nm 1.1, Autofluor 339 2.16* and Spn MK inh 5.0.
COCCCNC(=O)c1cc2c(=O)n3cccc(C)c3nc2n(C(C)C)c1=N was read as PMK inhibit 18.0, NADH coupling 13.0%, Abs 340nm 1.02, Autofluor 339 5.07* and Spn MK inh 8.0.
Screening COc1ccc(-n2c(N)c(C(=O)NCc3ccco3)c3nc4ccccc4nc32)c(OC)c1 returned PMK inhibit 15.0, NADH coupling 3.0%, Abs 340nm 1.04, Autofluor 339 2.92* and Spn MK inh 10.0.
`O=C(Cn1nnc(-c2cccc(C(F)(F)F)c2)n1)NC1CCCC1` gave PMK inhibit 2.0, Spn DPM-DC inh inactive, NADH coupling 5.0%, Abs 340nm 1.03, Autofluor 339 1.12 and Spn MK inh 5.0.
Screening COC(=O)c1ccc(-c2nc3ccc(C)cc3o2)cc1 returned PMK inhibit 17.0, NADH coupling 14.0%, Abs 340nm 1.08, Autofluor 339 3.76* and Spn MK inh 10.0.
Screening COc1cccc2[nH]c3c(N4CCCC(C)C4)ncnc3c12 (stereo not given) returned PMK inhibit 10.0, NADH coupling 10.0%, Abs 340nm 1.12, Autofluor 339 3.37* and Spn MK inh 9.0.
COc1ccc(CCn2c(-c3ccco3)nc3nc4ccccc4nc32)cc1 was read as PMK inhibit 9.0, Spn DPM-DC inh inactive, NADH coupling 3.0%, Abs 340nm 1.02, Autofluor 339 1.35 and Spn MK inh 0.0.
COC(=O)c1ccsc1NC(=O)c1ccc2c(c1)OCCO2 was read as PMK inhibit 7.0, NADH coupling 6.0%, Abs 340nm 1.07, Autofluor 339 2.13* and Spn MK inh 5.0.
For O=C(Nc1cccc(-c2cn3cccnc3n2)c1)c1ccc2c(c1)OCO2 the results were PMK inhibit 10.0, NADH coupling 8.0%, Abs 340nm 1.02, Autofluor 339 5.26* and Spn MK inh 5.0.
`CCOc1ccc(OCC)c(NC(=O)CN2CCN(c3cccc(C)c3)CC2)c1` gave PMK inhibit 0.0, Spn DPM-DC inh inactive, NADH coupling 24.0%, Abs 340nm 1.08, Autofluor 339 1.06 and Spn MK inh 71.0*.
Screening O=C(c1ccco1)N1CCN(Cc2ccccc2C(F)(F)F)CC1 returned PMK inhibit 0.0, Spn DPM-DC inh inactive, NADH coupling 16.0%, Abs 340nm 1, Autofluor 339 1.08 and Spn MK inh 48.0*.
`CCOc1ccc(Nc2nc(Cc3nnc(SCC(=O)NCC4CCCO4)n3C)cs2)cc1` (stereo not given) gave PMK inhibit 16.0, Spn DPM-DC inh inactive, NADH coupling 7.0%, Abs 340nm 0.95, Autofluor 339 1.07 and Spn MK inh 5.0.
For CC1CCCN(c2nc3c(c(=O)[nH]c(=O)n3C)n2CCCc2ccccc2)C1 (stereo not given) the results were PMK inhibit 0.0, Spn DPM-DC inh inactive, NADH coupling 3.0%, Abs 340nm 1.04, Autofluor 339 1.09 and Spn MK inh 10.0.
For CCOC(=O)c1cc2sc(C)cc2n1CC(=O)N1CCN(C(=O)c2ccco2)CC1 the results were PMK inhibit 17.0, Spn DPM-DC inh inactive, NADH coupling 20.0%, Abs 340nm 1.03, Autofluor 339 1.11 and Spn MK inh 42.0*.
Cc1c2c(n3c(nc4ccccc43)c1C#N)N(Cc1cccnc1)CC2 was read as PMK inhibit 7.0, NADH coupling 4.0%, Abs 340nm 1.05, Autofluor 339 4.95* and Spn MK inh 0.0.
Screening CCC(C)OC(=O)C1=C(C)NC(=O)CC1c1ccccc1OC (stereo not given) returned PMK inhibit 12.0, Spn DPM-DC inh inactive, NADH coupling 4.0%, Abs 340nm 1, Autofluor 339 1.08 and Spn MK inh 0.0.
Screening CCC1c2ccc(C)n2CCN1C(=O)Nc1ccccc1C(=O)OC (stereo not given) returned PMK inhibit 16.0, Spn DPM-DC inh inactive, NADH coupling 11.0%, Abs 340nm 1.03, Autofluor 339 2.53* and Spn MK inh 6.0.
`CCN1CCn2c3c(c4cc(Cl)ccc42)CCCC31` (stereo not given) gave PMK inhibit 11.0, Spn DPM-DC inh inactive, NADH coupling 7.0%, Abs 340nm 1.03, Autofluor 339 1.2 and Spn MK inh 9.0.
For COc1ccc2c(c1)c1c(n2C(C)=O)C(OC(C)=O)=NCC1 the results were PMK inhibit 7.0, NADH coupling 4.0%, Abs 340nm 1.01, Autofluor 339 2.3* and Spn MK inh 4.0.
